According to PubChem BioAssay (Tox21):
Inconclusive results are not listed. Calls of active or inactive are those of the source. Unless noted, the call rests on the fitted dose curve; in most records, active means well fitted curve in the direction sought with a large enough effect in the repeat runs; inconclusive means weak or mixed curves; inactive means no such curve, though single readings can be large; an effect the other way counts as inactive or inconclusive.

Columns and labels:
[1] = qHTS assay to identify small molecule agonists of the vitamin D receptor (VDR) signaling pathway - cell viability counter screen (AID 743224); further: series mostly up to about 63 µM; nearly all actives have a fitted effect of over 50% in size
Method in brief: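 In parallel with the bla FRET readout, cytotoxicity toward VDR-bla cells after 16 h compound exposure was assessed by CellTiter-Glo, with luminescence recorded after a 30 min room-temperature incubation.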

[2] = qHTS assay to identify small molecule agonists of the NFkB signaling pathway (AID 1159509; active means well fitted curve in the direction sought with a large enough effect in the signal ratio in the repeat runs, not every such curve was filed as active; the % refers to the signal ratio; further: series mostly up to about 61 µM)
Method in brief: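 Agonist activity was read as beta-lactamase-driven FRET change (460 and 530 nm emission, 405 nm excitation) following 1.5 hr substrate loading at room temperature. Beforehand, ME-180 NFkB-bla reporter cells were treated with compounds for 5 hr at 37 C.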

[3] = qHTS assay to identify small molecule agonists of the NFkB signaling pathway - cell viability counter screen (AID 1159515; calls by dose curve; further: series mostly up to about 61 µM; nearly all actives have a fitted effect of over 55% in size)
Method in brief: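 Plate 2,000 NFkB-bla ME-180 cells/well; incubate overnight. Add compounds, 5 hr at 37 C. Add FRET substrate, 1.5 hr RT. Add CellTiter-Glo, 30 min RT; read luminescence.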

[4] = qHTS assay to identify small molecule agonists of the endoplasmic reticulum stress response signaling pathway - cell viability counter screen (AID 1159517; calls by dose curve; further: series mostly up to about 61 µM; nearly all actives have a fitted effect of over 50% in size)
Method in brief: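 ESRE-bla HeLa cells (1,500/well) were plated overnight at 37 C and exposed to compounds for 5 hr. After the 2 hr beta-lactamase substrate read, CellTiter-Glo went into the same wells, and luminescence was read after 30 min at room temperature.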

[5] = qHTS assay to identify small molecule antagonists of the retinoid-related orphan receptor gamma (ROR-gamma) signaling pathway - cell viability counter screen (AID 1159520); further: nearly all actives have a fitted effect of over 50% in size
Method in brief: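 Cytotoxicity was read from cellular ATP (CellTiter-Glo luminescence) after 16 hr at 37 C with 1 uM doxycycline induction. The inducer was added 2 hr after compound transfer to Tet-on ROR gamma CHO cells.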

[6] = molecular target: Nuclear receptor ROR-gamma (Homo sapiens) (UniProt P51449); experiment: qHTS assay to identify small molecule antagonists of the retinoid-related orphan receptor gamma (ROR-gamma) signaling pathway (AID 1159521;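 further: CHO cells with doxycycline inducible ROR-gamma driving an RORE luciferase reporter; top concentration of the series differs between compounds; nearly all actives have a fitted effect of over 50% in size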)
Method in brief: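 Test compounds were applied to Tet-on RORγ CHO cells 2 h ahead of doxycycline hyclate (1 uM final). Luciferase reporter activity was quantified by luminescence after 16 h at 37 C and 5% CO2.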

[7] = qHTS assay to identify small molecule agonists of the AP-1 signaling pathway - cell viability counter screen (AID 1159525; calls by dose curve; further: nearly all actives have a fitted effect of over 55% in size)
Method in brief: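 Intracellular ATP by Cell Titer Glo luminescence (30 min, RT) in the same ME-180 AP-1-bla wells after the 5 h compound exposure at 37 °C. Normalised to tetra n-octyl ammonium bromide and DMSO controls.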

[8] = qHTS assay to identify small molecule agonists of the AP-1 signaling pathway (AID 1159526; calls by dose curve)
[9] = molecular target: Retinoic acid receptor RXR-alpha (Homo sapiens) (UniProt P19793); experiment: qHTS assay to identify small molecule agonists of the RXR signaling pathway (AID 1159527; calls by dose curve; further: nearly all actives have a fitted effect of over 35% in size)
Method in brief: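 Using 9-cis retinoic acid as the reference agonist, chemicals were tested in HEK 293T cells […] for 16 hr; substrate loading lasted 2 hr at room temperature.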

[10] = qHTS assay to identify small molecule agonists of the RXR signaling pathway - cell viability counter screen (AID 1159529)
Method in brief: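 Compounds dissolved in DMSO were pinned onto HEK 293T cells carrying a beta-lactamase reporter under RXR-alpha control and incubated 16 hr. Cytotoxicity was then quantified by CellTiter-Glo luminescence.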

[11] = qHTS assay to identify small molecule antagonists of the retinoic acid receptor (RAR) signaling pathway (AID 1159552; further: nearly all actives have a fitted effect of over 50% in size)
Method in brief: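 Test chemicals and DMSO controls were pin-transferred onto C3RL4 cells a day after seeding; retinol (1 uM final) followed at once. Luminescent reporter output was quantified after 6 hr of co-incubation and 30 min with detection reagent.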

[12] = qHTS assay to identify small molecule antagonists of the vitamin D receptor (VDR) signaling pathway - cell viability counter screen (AID 743225); further: nearly all actives have a fitted effect of over 50% in size
Method in brief: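 Compounds were pinned onto VDR-bla HEK 293T cells together with 1-alpha,25-dihydroxyvitamin D3 at 3 nM final. After 16 h at 37C and 5% CO2 plus the reporter readout, cell viability was measured by CellTiter-Glo luminescence (30 min, room temperature).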

[13] = qHTS assay to identify small molecule antagonists of the retinoid acid receptor (RAR) signaling pathway - cell viability counter screen (AID 1159551); further: nearly all actives have a fitted effect of over 35% in size
Method in brief: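 Viability of C3RL4 cells is quantified from ATP by luminescence after 6 h treatment at 37 C with compounds and 1 uM retinol.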

[14] = qHTS assay to identify small molecule agonists of the endoplasmic reticulum stress response signaling pathway (AID 1159516; active means well fitted activation curve with a large enough effect in the signal ratio in the repeat runs, not every such curve was filed as active; the % refers to the signal ratio)
Method in brief: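 Beta-lactamase expression from the ER stress response element in HeLa reporter cells is quantified with the LiveBLAzer B/G FRET substrate, read at 405 nm excitation after 2 hr at room temperature, following 5 hr compound treatment at 37 C.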

[15] = qHTS assay to identify small molecule agonists of the retinoic acid receptor (RAR) signaling pathway (AID 1159553)
Method in brief: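 Compounds dissolved in DMSO were pinned onto C3RL4 cells seeded the previous day, and plates were held 6 hr at 37 C. RARE-driven luciferase output was then read by luminescence.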

Measured: Potency

Retinoic acid receptor RXR-alpha (Homo sapiens), sequence (P19793 whole entry, looked up): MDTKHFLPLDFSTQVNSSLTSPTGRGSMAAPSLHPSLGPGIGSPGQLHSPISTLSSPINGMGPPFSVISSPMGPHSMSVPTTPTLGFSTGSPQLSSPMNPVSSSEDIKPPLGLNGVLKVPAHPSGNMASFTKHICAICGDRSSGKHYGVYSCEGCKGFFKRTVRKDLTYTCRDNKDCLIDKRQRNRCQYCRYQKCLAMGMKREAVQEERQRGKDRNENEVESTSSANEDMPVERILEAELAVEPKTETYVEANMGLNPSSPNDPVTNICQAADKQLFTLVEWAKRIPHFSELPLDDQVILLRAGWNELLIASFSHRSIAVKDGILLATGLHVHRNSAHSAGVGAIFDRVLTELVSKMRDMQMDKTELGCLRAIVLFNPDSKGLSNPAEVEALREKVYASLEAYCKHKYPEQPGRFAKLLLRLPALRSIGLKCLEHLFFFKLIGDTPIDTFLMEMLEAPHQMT

CCOC(=O)/C=C/c1ccccc1
not listed: [12] | [13] | [14] | [15]
inactive: all other assays above

COc1ccc(OC)c(Cl)c1
not listed: [13] | [14] | [15]
inactive: all other assays above

O=C(O)CCSSCCC(=O)O
not listed: [7] | [14] | [15]
inactive: all other assays above

OCCN(CCO)c1cccc(Cl)c1
not listed: [5] | [11] | [15]
inactive: all other assays above

BrCCCCCBr
not listed: [5] | [11] | [12] | [15]
inactive: all other assays above

COc1cc2c(cc1OC)C(=O)CC2
not listed: [7] | [11] | [12] | [14] | [15]
inactive: all other assays above

CCOC(=O)[C@H](CCc1ccccc1)N[C@@H](C)C(=O)N1C(=O)N(C)C[C@H]1C(=O)O
not listed: [5] | [7] | [11] | [15]
inactive: all other assays above

O=Cc1ccc(Cl)c(Cl)c1
not listed: [5] | [7] | [11] | [12]
inactive: all other assays above

C=C(C)C(=O)OCCNC(C)(C)C
not listed: [11] | [13] | [14] | [15]
inactive: all other assays above

CCCCCCCCCCl
not listed: [14]
inactive: all other assays above

C=C(C)C(=O)OCCN(CC)CC
not listed: [5] | [10] | [11] | [15]
inactive: all other assays above

O=C(OCC(O)CO)c1ccccc1Nc1ccnc2c(C(F)(F)F)cccc12 (centres undefined)
not listed: [5] | [7] | [10] | [11]
inactive: all other assays above

Cc1cc(NC(=O)C2=C(O)c3ccccc3S(=O)(=O)N2C)no1
not listed: [5] | [10]
inactive: all other assays above

CC(=O)/C=C/C1C(C)=CCC(C)C1(C)C (centres undefined)
not listed: [12] | [14] | [15]
inactive: all other assays above

C=C1CC/C=C(\C)CC[C@@H]2[C@@H]1CC2(C)C
not listed: [7] | [11] | [14] | [15]
inactive: all other assays above

CCCCC(CC)COCCO (centres undefined)
not listed: [5] | [11] | [12] | [15]
inactive: all other assays above

CC(=O)NCCCCCC(=O)O
not listed: [5] | [10] | [11] | [15]
inactive: all other assays above

CCCCCCCCC(=O)Cl
not listed: [5] | [11] | [14] | [15]
inactive: all other assays above

CCC(C)NC(N)=O (centres undefined)
not listed: [3] | [7] | [11] | [12] | [14] | [15]
inactive: all other assays above

CCC(CC)CO
not listed: [3] | [7] | [10] | [11] | [15]
inactive: all other assays above

O=S(=O)(O)c1cc(O)c2ccc(Nc3ccccc3)cc2c1
not listed: [5] | [10] | [12] | [14] | [15]
inactive: all other assays above

CCCC/C=C/C=C\C=O
not listed: [3] | [5] | [11]
inactive: all other assays above

CC(=O)Nc1ccc(S(=O)(=O)Nc2ccc([N+](=O)[O-])cc2)cc1
not listed: [3] | [10] | [14] | [15]
inactive: all other assays above

Cc1[nH]cnc1-c1ccc(Cl)cc1
not listed: [3] | [15]
inactive: all other assays above

CCCCCCN
not listed: [3] | [15]
inactive: all other assays above
